“And” between values parts separate entries of the source, which are not always exact repeats. Identical values can stand only once. The campaign covered roughly 5,500 compounds. About 2,000 (36%) were called active. Roughly 18% stayed inconclusive and do not appear here. Rule as the data show it: active = normalized growth mostly below about 0.91 (no sharp cut-off); inconclusive = no clear call, values can overlap the other calls; inactive = mostly above about 0.92. This is one part of the list.
Assay: chemical genetic growth profiling, strain panel (AID 1159580);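 also: tested at 20 µM; growth read once vehicle control cultures reached saturation at 30 °C; 1 = growth at the plate median or of vehicle wells; lower values mean less growth of the strain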
Settings: growth OD

Measured: normalized growth

CN1C2CCC1CC(OC(c1ccccc1)c1ccccc1N)C2 (stereo unspecified)
inactive: S. cerevisiae deletion strains, locus YJR075W, strain HOC1, hits give low values 0.997 and 1.08 | S. cerevisiae deletion strains, locus YKL009W, strain mrt4, hits give low values 1.03 | S. cerevisiae deletion strains, locus YKL068W, hits give low values 1.01 | S. cerevisiae deletion strains, locus YKL085W, strain MDH1 (second series), hits give low values 1 | S. cerevisiae deletion strains, locus YKL085W, strain MDH1, hits give low values 1 | S. cerevisiae deletion strains, locus YKL160W, strain elf1, hits give low values 1 | S. cerevisiae deletion strains, locus YKL190W, strain CNB1, hits give low values 1 | S. cerevisiae deletion strains, locus YKR001C, strain vps1, hits give low values 1.02 | S. cerevisiae deletion strains, locus YKR026C, strain gcn3, hits give low values 0.99 | S. cerevisiae deletion strains, locus YKR091W, strain srl3, hits give low values 0.996 | S. cerevisiae deletion strains, locus YLL001W, strain dnm1, hits give low values 1.01 | S. cerevisiae deletion strains, locus YLL026W, hits give low values 0.982 | S. cerevisiae deletion strains, locus YLL041C, strain sdh2, hits give low values 1 | S. cerevisiae deletion strains, locus YLR027C, strain aat2, hits give low values 0.986 | S. cerevisiae deletion strains, locus YLR039C, strain RIC1, hits give low values 1.02 | S. cerevisiae deletion strains, locus YLR058C, strain SHM2, hits give low values 1 | S. cerevisiae deletion strains, locus YLR102C, strain apc9, hits give low values 1.01 | S. cerevisiae deletion strains, locus YLR113W, strain HOG1, hits give low values 1.05 | S. cerevisiae deletion strains, locus YLR221C, strain rsa3, hits give low values 0.998 | S. cerevisiae deletion strains, locus YLR258W, strain gsy2, hits give low values 1 | S. cerevisiae deletion strains, locus YLR262C, strain YPT6 (second series), hits give low values 1.03 | S. cerevisiae deletion strains, locus YLR262C, strain YPT6, hits give low values 1.02 | S. cerevisiae deletion strains, locus YLR268W, strain sec22, hits give low values 1.01 | S. cerevisiae deletion strains, locus YLR320W, strain mms22, hits give low values 0.994 | S. cerevisiae deletion strains, locus YLR330W, strain CHS5, hits give low values 1.01 | S. cerevisiae deletion strains, locus YLR342W, strain FKS1 (second series), hits give low values 1.02 | S. cerevisiae deletion strains, locus YLR342W, strain FKS1, hits give low values 0.994 | S. cerevisiae deletion strains, locus YLR357W, strain rsc2, hits give low values 0.979 | S. cerevisiae deletion strains, locus YLR370C, strain arc18, hits give low values 0.978 | S. cerevisiae deletion strains, locus YLR371W, strain rom2, hits give low values 1.01 | S. cerevisiae deletion strains, locus YLR384C, strain iki3, hits give low values 1 | S. cerevisiae deletion strains, locus YLR418C, strain cdc73, hits give low values 0.994 | S. cerevisiae deletion strains, locus YML016C, strain PPZ1, hits give low values 1 | S. cerevisiae deletion strains, locus YML032C, strain rad52, hits give low values 1.03 | S. cerevisiae deletion strains, locus YML120C, strain ndi1, hits give low values 0.988 | S. cerevisiae deletion strains, locus YML124C, strain tub3, hits give low values 1.02 | S. cerevisiae deletion strains, locus YMR058W, strain fet3, hits give low values 1 | S. cerevisiae deletion strains, locus YMR078C, strain ctf18, hits give low values 1.02 | S. cerevisiae deletion strains, locus YMR125W, strain sto1, hits give low values 0.992 | S. cerevisiae deletion strains, locus YMR129W, hits give low values 0.997 | S. cerevisiae deletion strains, locus YMR205C, strain PFK2, hits give low values 0.981 | S. cerevisiae deletion strains, locus YMR223W, strain ubp8, hits give low values 1.01 | S. cerevisiae deletion strains, locus YMR231W, strain pep5, hits give low values 0.999 | S. cerevisiae deletion strains, locus YMR263W, strain SAP30, hits give low values 0.999 and 1 | S. cerevisiae deletion strains, locus YMR307W, strain GAS1, hits give low values 1 | S. cerevisiae deletion strains, locus YNL067W, strain RPL9B, hits give low values 1.01 | S. cerevisiae deletion strains, locus YNL071W, strain lat1, hits give low values 1 | S. cerevisiae deletion strains, locus YNL128W, strain TEP1, hits give low values 0.993 | S. cerevisiae deletion strains, locus YNL153C, strain GIM3, hits give low values 1 | S. cerevisiae deletion strains, locus YNL175C, strain NOP13, hits give low values 1.01 | S. cerevisiae deletion strains, locus YNL183C, strain NPR1, hits give low values 0.92 | S. cerevisiae deletion strains, locus YNL197C, strain WHI3, hits give low values 1.02 | S. cerevisiae deletion strains, locus YNL209W, strain ssb2, hits give low values 1.01 | S. cerevisiae deletion strains, locus YNL224C, strain SQS1, hits give low values 1.03 | S. cerevisiae deletion strains, locus YNL233W, strain BNI4, hits give low values 1.01 | S. cerevisiae deletion strains, locus YNL248C, strain rpa49, hits give low values 0.995 | S. cerevisiae deletion strains, locus YNL250W, strain rad50, hits give low values 1.02 | S. cerevisiae deletion strains, locus YNL271C, strain bni1, hits give low values 1 | S. cerevisiae deletion strains, locus YNL298W, strain CLA4, hits give low values 1.01 | S. cerevisiae deletion strains, locus YNL307C, strain MCK1, hits give low values 1 | S. cerevisiae deletion strains, locus YNL322C, strain KRE1 (second series), hits give low values 1 | S. cerevisiae deletion strains, locus YNL322C, strain KRE1, hits give low values 0.996 | S. cerevisiae deletion strains, locus YNR049C, strain mso1, hits give low values 0.996 | S. cerevisiae deletion strains, locus YNR052C, strain pop2, hits give low values 1.01 | S. cerevisiae deletion strains, locus YOL006C, strain TOP1, hits give low values 0.986 | S. cerevisiae deletion strains, locus YOL012C, strain htz1 1.61 | S. cerevisiae deletion strains, locus YOL147C, strain pex11, hits give low values 1.02 | S. cerevisiae deletion strains, locus YOR001W, strain rrp6, hits give low values 1.01 | S. cerevisiae deletion strains, locus YOR061W, strain CKA2, hits give low values 1.01 | S. cerevisiae deletion strains, locus YOR069W, strain VPS5, hits give low values 1 | S. cerevisiae deletion strains, locus YOR070C, strain gyp1, hits give low values 1.01 | S. cerevisiae deletion strains, locus YOR080W, strain dia2, hits give low values 0.985 | S. cerevisiae deletion strains, locus YOR083W, strain WHI5 (second series), hits give low values 1.02 | S. cerevisiae deletion strains, locus YOR083W, strain WHI5, hits give low values 1 | S. cerevisiae deletion strains, locus YOR106W, strain vam3, hits give low values 1.01 | S. cerevisiae deletion strains, locus YOR136W, strain idh2, hits give low values 1.03 | S. cerevisiae deletion strains, locus YOR144C, strain elg1, hits give low values 1.01 | S. cerevisiae deletion strains, locus YOR184W, strain ser1, hits give low values 1.04 | S. cerevisiae deletion strains, locus YOR231W, strain MKK1, hits give low values 0.977 | S. cerevisiae deletion strains, locus YOR265W, strain rbl2, hits give low values 1.01 | S. cerevisiae deletion strains, locus YOR270C, strain vph1, hits give low values 1.03 | S. cerevisiae deletion strains, locus YOR290C, strain snf2, hits give low values 1.01 | S. cerevisiae deletion strains, locus YOR316C, strain cot1, hits give low values 1.02 | S. cerevisiae deletion strains, locus YPL051W, strain arl3, hits give low values 0.989 | S. cerevisiae deletion strains, locus YPL055C, strain LGE1, hits give low values 1.01 | S. cerevisiae deletion strains, locus YPL078C, strain atp4, hits give low values 1.01 | S. cerevisiae deletion strains, locus YPL106C, strain sse1, hits give low values 0.957 | S. cerevisiae deletion strains, locus YPL240C, strain hsp82, hits give low values 1.02 | S. cerevisiae deletion strains, locus YPL241C, strain CIN2, hits give low values 0.998 and 1 | S. cerevisiae deletion strains, locus YPL256C, strain CLN2, hits give low values 0.986 | S. cerevisiae deletion strains, locus YPR119W, strain clb2, hits give low values 0.999 | S. cerevisiae deletion strains, locus YPR141C, strain kar3, hits give low values 1.02 | S. cerevisiae deletion strains, locus YPR163C, strain tif3, hits give low values 1.03 | S. cerevisiae deletion strains, locus YPR167C, strain met16, hits give low values 1.02 | S. cerevisiae deletion strains, strain wtn01, hits give low values 1.02 | S. cerevisiae strains, strain wild type, hits give low values 0.984
